# Source: publication PMC7862700, “An all-to-all approach to the identification of sequence-specific readers for epigenetic DNA modifications on cytosine”
# Key:
# Test in all cases: DAPPL (digital affinity profiling via proximity ligation, sequencing); 10 mM Tris-HCl pH 7.5, 50 mM NaCl, 1 mM DTT, 4% glycerol, room temperature, 30 min; GST-TFs on glutathione beads, 16-mer random dsDNA library, 0.1% formaldehyde crosslink after washing; high values mean tight binding
# Conditions in all cases: protein: recombinant; tags: N-terminal GST; dsDNA, one strand shown
# [1] = target: T1, FLI1 (Homo sapiens, UniProt Q01543 1-452)
# T1 sequence: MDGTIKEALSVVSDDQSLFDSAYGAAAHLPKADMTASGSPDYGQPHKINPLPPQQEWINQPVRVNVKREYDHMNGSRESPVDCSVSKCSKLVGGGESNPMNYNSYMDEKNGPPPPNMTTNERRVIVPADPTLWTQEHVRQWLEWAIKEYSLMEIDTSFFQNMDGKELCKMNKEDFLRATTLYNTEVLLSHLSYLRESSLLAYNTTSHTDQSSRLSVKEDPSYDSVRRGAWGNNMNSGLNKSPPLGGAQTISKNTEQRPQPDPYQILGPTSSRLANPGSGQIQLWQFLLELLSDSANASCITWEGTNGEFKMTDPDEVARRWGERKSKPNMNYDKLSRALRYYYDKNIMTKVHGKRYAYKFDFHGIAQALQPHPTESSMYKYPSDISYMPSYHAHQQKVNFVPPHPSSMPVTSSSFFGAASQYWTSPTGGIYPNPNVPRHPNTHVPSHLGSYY
# Outline: (§1)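 Human transcription factors were made in yeast as GST fusions, captured on glutathione beads and barcoded with DNA. With a tag-only sample included, the pool was incubated with 200 nmole of a random double-stranded 16-mer DNA library in Tris/NaCl/DTT/glycerol buffer at room temperature for 30 min, then crosslinked with 0.1% formaldehyde after washing, ligated by proximity, amplified and sequenced. For binding signal, each hexamer's read frequency for a factor is divided by its frequency for the tag-only sample.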
# [2] = target: T2, ELK1 (Homo sapiens, UniProt P19419 1-428)
# T2 sequence: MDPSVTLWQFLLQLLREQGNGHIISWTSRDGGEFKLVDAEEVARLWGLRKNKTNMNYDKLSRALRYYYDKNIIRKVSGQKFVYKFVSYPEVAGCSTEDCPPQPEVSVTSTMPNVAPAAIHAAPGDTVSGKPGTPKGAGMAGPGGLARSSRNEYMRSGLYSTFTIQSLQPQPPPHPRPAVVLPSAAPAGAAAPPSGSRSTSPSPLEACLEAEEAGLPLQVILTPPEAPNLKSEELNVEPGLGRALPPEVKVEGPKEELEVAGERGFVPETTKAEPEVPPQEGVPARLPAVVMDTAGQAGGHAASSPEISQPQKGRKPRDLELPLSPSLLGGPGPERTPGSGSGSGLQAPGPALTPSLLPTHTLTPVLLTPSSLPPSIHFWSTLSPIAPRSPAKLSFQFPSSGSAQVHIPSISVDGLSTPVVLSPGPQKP
# Outline: as §1
# [3] = target: T3, GABPA (Homo sapiens, UniProt Q06546 1-454)
# T3 sequence: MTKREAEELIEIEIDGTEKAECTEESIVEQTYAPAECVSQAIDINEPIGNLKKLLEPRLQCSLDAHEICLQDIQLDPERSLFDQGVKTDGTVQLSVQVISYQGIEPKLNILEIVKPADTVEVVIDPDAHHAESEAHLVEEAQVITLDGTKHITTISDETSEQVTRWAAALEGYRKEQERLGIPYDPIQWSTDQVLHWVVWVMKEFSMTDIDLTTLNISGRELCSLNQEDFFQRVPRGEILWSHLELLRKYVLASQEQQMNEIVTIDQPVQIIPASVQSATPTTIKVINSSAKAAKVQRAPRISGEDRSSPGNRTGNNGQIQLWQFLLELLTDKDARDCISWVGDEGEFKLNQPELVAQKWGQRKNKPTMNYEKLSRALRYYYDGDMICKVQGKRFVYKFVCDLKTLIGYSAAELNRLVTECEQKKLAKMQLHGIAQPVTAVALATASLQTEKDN
# Outline: as §1
# [4] = target: T4, ERG (Homo sapiens, UniProt P11308 1-479)
# T4 sequence: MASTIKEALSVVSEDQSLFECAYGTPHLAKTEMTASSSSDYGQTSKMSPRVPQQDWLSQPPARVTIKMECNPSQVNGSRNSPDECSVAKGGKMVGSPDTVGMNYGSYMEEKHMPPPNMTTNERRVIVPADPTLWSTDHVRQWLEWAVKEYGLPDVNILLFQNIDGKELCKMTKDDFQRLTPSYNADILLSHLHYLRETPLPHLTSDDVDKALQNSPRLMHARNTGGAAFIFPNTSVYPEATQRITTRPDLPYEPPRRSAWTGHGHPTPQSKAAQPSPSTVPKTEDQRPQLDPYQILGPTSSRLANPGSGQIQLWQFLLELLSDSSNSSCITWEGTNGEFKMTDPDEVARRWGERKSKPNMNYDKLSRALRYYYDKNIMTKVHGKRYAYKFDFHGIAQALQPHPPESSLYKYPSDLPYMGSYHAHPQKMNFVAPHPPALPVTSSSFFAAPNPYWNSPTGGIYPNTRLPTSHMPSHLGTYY
# Outline: as §1
# [5] = target: ELF1 (Homo sapiens, UniProt P32519 1-619)
# Sequence of ELF1 (P32519 whole entry): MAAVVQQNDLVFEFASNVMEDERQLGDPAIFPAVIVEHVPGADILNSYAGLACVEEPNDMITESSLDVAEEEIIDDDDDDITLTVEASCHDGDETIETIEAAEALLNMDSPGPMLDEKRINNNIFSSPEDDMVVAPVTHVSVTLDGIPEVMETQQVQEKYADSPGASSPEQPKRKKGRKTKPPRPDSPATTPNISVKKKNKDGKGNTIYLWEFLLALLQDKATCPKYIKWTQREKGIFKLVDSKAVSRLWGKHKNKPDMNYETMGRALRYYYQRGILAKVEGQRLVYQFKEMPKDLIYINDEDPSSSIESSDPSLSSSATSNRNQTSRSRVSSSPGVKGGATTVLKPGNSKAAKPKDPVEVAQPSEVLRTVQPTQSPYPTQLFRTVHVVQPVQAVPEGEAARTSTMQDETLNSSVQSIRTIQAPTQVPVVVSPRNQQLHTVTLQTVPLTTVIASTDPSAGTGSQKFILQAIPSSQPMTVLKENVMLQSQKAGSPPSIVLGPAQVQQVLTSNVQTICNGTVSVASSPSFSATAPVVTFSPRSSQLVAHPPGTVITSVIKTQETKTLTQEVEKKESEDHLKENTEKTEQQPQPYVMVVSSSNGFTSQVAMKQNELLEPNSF
# Outline: as §1
# [6] = target: T5, EHF (Homo sapiens, UniProt Q9NZC4 1-300)
# T5 sequence: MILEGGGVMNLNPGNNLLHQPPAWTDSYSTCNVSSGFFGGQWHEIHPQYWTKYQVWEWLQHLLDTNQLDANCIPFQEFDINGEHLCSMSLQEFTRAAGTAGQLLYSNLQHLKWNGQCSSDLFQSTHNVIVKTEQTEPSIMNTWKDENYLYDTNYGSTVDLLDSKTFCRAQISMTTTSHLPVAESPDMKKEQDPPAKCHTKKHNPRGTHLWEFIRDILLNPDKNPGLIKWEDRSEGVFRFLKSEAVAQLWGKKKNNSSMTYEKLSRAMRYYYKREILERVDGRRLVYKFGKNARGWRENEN
# Outline: as §1
# [7] = target: SPI1 (Homo sapiens, UniProt P17947 1-270)
# Outline: as §1
# [8] = target: SPIB (Homo sapiens, UniProt Q01892 1-262)
# Sequence of SPIB (Q01892 whole entry): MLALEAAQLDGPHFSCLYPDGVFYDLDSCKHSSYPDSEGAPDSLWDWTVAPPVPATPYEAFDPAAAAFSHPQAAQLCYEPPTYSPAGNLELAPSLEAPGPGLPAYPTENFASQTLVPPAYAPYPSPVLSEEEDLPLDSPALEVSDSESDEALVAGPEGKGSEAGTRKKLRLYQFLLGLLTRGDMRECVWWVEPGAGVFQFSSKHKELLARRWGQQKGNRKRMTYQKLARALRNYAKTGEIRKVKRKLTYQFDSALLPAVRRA
# Outline: as §1
# [9] = target: T6, ELK3 (Homo sapiens, UniProt P41970 1-407)
# T6 sequence: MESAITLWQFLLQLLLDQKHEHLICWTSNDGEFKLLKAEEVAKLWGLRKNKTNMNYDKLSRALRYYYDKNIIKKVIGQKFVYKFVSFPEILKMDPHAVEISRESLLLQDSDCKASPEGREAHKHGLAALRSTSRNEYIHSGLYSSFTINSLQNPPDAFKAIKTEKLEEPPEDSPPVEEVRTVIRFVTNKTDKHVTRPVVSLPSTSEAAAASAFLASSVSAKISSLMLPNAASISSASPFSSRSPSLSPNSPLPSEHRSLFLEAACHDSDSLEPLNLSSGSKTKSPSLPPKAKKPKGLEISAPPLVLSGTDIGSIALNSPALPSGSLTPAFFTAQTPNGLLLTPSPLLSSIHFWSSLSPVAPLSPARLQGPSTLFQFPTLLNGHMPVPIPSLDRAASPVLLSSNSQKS
# Outline: as §1
# [10] = target: ETV5 (Homo sapiens, UniProt P41161 1-510)
# Sequence of ETV5 (P41161 whole entry): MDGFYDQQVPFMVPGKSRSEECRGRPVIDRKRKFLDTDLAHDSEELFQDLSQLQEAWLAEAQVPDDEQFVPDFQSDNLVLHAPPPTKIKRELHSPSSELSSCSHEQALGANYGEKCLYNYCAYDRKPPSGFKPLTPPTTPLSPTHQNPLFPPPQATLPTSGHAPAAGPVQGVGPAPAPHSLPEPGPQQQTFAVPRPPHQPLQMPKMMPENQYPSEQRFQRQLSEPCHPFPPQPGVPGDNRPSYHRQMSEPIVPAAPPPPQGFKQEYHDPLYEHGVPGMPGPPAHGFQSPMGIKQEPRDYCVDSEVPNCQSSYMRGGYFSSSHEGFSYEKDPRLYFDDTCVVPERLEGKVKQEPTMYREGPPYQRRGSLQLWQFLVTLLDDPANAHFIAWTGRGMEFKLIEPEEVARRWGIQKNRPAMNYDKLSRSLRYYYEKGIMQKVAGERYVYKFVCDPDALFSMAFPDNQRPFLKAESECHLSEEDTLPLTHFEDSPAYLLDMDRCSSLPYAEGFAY
# Outline: as §1
# [11] = target: T7, SPIC (Homo sapiens, UniProt Q8N5J4 1-248)
# T7 sequence: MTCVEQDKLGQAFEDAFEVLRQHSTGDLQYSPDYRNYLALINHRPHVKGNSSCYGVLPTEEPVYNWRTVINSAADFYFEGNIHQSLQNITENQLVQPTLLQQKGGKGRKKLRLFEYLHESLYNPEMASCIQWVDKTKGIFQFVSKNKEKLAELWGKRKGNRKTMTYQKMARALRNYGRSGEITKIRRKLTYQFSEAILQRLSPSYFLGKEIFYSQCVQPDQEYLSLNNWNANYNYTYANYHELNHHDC
# Outline: as §1
# [12] = target: ELF4 (Homo sapiens, UniProt Q99607 1-663)
# Sequence of ELF4 (Q99607 whole entry): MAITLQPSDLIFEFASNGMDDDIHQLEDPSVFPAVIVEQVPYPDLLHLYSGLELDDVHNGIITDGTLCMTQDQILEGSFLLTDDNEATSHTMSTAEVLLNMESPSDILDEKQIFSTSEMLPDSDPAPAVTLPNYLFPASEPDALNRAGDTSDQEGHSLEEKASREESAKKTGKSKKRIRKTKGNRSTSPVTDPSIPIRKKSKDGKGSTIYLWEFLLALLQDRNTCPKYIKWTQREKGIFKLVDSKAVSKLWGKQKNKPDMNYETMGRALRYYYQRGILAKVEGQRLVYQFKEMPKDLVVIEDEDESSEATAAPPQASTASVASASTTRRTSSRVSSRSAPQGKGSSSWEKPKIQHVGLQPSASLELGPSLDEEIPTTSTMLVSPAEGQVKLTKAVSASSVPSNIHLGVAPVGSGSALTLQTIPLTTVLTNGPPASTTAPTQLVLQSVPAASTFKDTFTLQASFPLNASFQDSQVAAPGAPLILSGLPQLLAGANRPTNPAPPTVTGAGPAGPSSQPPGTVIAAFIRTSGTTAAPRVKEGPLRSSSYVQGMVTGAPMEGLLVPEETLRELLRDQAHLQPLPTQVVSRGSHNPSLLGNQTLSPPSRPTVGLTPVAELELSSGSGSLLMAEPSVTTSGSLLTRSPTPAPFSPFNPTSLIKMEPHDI
# Outline: as §1
# [13] = target: T8, ELK4 (Homo sapiens, UniProt P28324-2 1-405)
# T8 sequence: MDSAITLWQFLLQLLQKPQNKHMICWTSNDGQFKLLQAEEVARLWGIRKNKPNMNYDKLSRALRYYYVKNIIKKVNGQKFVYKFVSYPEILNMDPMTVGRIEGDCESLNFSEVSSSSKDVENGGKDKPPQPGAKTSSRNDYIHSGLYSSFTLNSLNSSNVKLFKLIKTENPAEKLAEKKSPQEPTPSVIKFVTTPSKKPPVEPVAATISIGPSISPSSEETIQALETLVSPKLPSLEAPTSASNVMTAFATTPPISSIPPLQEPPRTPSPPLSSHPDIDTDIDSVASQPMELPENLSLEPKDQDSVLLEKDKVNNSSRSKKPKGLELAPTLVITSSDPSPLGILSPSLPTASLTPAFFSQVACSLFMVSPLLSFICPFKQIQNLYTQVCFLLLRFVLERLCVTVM
# Outline: as §1
# [14] = target: T9, ETV2 (Homo sapiens, UniProt O00321 1-342)
# T9 sequence: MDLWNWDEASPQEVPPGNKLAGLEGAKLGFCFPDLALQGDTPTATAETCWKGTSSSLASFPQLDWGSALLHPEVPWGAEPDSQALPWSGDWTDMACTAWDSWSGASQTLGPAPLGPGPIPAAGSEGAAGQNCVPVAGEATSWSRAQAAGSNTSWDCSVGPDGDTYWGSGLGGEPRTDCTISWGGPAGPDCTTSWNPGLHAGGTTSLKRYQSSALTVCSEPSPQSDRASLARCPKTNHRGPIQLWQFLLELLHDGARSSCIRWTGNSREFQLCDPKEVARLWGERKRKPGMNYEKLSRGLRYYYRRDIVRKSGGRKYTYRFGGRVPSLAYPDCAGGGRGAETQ
# Outline: as §1
# [15] = target: T10, ELF3 (Homo sapiens, UniProt P78545 1-371)
# T10 sequence: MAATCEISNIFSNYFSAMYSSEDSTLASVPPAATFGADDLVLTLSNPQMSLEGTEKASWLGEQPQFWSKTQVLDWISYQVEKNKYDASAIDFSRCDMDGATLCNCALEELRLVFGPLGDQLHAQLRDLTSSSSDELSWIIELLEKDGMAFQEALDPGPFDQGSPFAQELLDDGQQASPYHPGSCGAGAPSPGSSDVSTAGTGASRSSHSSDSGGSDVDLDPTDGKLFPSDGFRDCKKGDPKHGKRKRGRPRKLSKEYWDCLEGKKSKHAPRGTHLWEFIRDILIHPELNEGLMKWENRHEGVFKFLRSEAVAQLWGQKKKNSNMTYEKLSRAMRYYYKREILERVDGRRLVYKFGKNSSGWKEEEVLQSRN
# Outline: as §1
# [16] = target: CRX (Homo sapiens, UniProt O43186 1-299)
# Sequence of CRX (O43186 whole entry): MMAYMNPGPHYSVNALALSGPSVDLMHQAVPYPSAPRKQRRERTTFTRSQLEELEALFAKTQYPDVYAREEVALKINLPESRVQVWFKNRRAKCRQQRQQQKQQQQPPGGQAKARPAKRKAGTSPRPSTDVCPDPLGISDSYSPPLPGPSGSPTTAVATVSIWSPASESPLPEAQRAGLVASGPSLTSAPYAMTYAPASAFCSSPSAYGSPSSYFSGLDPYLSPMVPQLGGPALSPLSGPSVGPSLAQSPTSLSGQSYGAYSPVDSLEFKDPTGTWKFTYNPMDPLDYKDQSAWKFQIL
# Outline: as §1
# [17] = target: ETV1 (Homo sapiens, UniProt P50549 1-477)
# Sequence of ETV1 (P50549 whole entry): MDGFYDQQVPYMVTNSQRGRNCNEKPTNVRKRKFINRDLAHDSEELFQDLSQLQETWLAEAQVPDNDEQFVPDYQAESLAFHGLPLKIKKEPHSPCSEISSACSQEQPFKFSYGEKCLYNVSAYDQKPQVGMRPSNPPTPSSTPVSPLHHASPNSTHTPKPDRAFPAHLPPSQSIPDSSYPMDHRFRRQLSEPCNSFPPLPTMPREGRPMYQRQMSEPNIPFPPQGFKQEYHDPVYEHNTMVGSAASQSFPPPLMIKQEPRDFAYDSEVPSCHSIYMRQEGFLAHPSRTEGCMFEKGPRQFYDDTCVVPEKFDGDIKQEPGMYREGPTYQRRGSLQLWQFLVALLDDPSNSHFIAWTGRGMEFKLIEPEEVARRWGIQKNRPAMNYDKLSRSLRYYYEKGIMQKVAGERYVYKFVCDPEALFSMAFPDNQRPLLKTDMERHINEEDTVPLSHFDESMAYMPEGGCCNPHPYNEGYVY
# Outline: as §1
sequence,measurement,setting,value
TGCTGA,binding signal,[1],"1.11 fold enrichment (6-mer frequency, TF over GST control)"
same,binding signal,[2],"1.03 fold enrichment (6-mer frequency, TF over GST control)"
same,binding signal,[3],"1.07 fold enrichment (6-mer frequency, TF over GST control)"
same,binding signal,[4],"1.01 fold enrichment (6-mer frequency, TF over GST control)"
same,binding signal,[5],"1.07 fold enrichment (6-mer frequency, TF over GST control)"
same,binding signal,[6],"1.14 fold enrichment (6-mer frequency, TF over GST control)"
same,binding signal,[7],"1.12 fold enrichment (6-mer frequency, TF over GST control)"
same,binding signal,[8],"1.01 fold enrichment (6-mer frequency, TF over GST control)"
same,binding signal,[9],"1.19 fold enrichment (6-mer frequency, TF over GST control)"
same,binding signal,[10],"1.07 fold enrichment (6-mer frequency, TF over GST control)"
same,binding signal,[11],"1.18 fold enrichment (6-mer frequency, TF over GST control)"
same,binding signal,[12],"1.15 fold enrichment (6-mer frequency, TF over GST control)"
same,binding signal,[13],"1.11 fold enrichment (6-mer frequency, TF over GST control)"
same,binding signal,[14],"1.15 fold enrichment (6-mer frequency, TF over GST control)"
same,binding signal,[15],"1.09 fold enrichment (6-mer frequency, TF over GST control)"
same,binding signal,[16],"1.04 fold enrichment (6-mer frequency, TF over GST control)"
same,binding signal,[17],"1.12 fold enrichment (6-mer frequency, TF over GST control)"
